The text below walks through data of PubChem BioAssay (NCATS).

For experiment [1], the target named is Mitogen-activated protein kinase 10 (Mus musculus) (UniProt Q61831). In words: JNK3 AlphaScreen Assay (AID 530; active = well fitted curve in either direction with a large enough effect, not every such curve was filed as active;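 note: kinase came from lysate of stimulated human HepG2 cells; signal reports phosphorylation of biotinylated GST-cJun 1-79 at Ser73 with 10 µM ATP; % is set by controls: 0 for no effect and ±100 for the full control effect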). In short, it runs like this: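 Kinase buffer: 20 mM Tris-HCl pH 7.6, 10 mM MgCl2, 1 mM DTT, 0.1 mM Na3VO4, 0.01% Tween-20; ATP 10 uM. Substrate biotin-GST-cJun(1-79), enzyme from activated HepG2 lysates. Detection by Ser73 phospho-antibody AlphaScreen.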

Experiment [2] can be described thus: Cell Viability - N2a (AID 540).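 Note: cells exposed to compound for 40 h at 37 °C; plate controls were DMSO alone for no effect and tamoxifen control for full effect; nearly all actives have a fitted effect of over 45% in size.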 As to conditions: N2a mouse neuroblastoma cell viability; activity change, negative = cytotoxicity: at 92.2 µM (top of the series). In short, it runs like this:
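N2a mouse neuroblastoma, 1500 cells/well, 5 hr settle; compound 40 hr, 37 °C; CellTiter-Glo 20 min RT; luminescence; Hill-fit AC50.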

Experiment [3] in a line: Cell Viability - HUV-EC-C (AID 542).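 Note: cells exposed to compound for 40 hours; % is set by controls: 0 for no effect and ±100 for the full control effect; nearly all actives have a fitted effect of over 35% in size.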 A digest of the protocol: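 Luminescent ATP read-out (CellTiter-Glo, 20 min room temperature) after 40 hr compound treatment of HUV-EC-C cells at 37 °C. Concentration-response data fitted with the standard Hill equation to give AC50; tamoxifen and doxorubicin served as positive controls.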
Experiment [4] in a line: Cell Viability - Renal Proximal Tubule (AID 545).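 Note: cells exposed to compound for 40 hours; 0% = DMSO only and -100% = 100 µM tamoxifen; nearly all actives have a fitted effect of over 40% in size.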 In short, it runs like this: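 Primary rat renal proximal tubule cells (1000/well) were treated with compounds for 40 hr at 37 °C in complete medium. Intracellular ATP was measured by CellTiter-Glo luminescence, and AC50 values came from Hill-equation fits of concentration-response data.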
The nature of experiment [5]: Cell Viability - Mesenchymal (AID 546).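 Note: cells exposed to compound for 40 hours before reading; 0% = DMSO only and -100% = 100 µM tamoxifen.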 In short, it runs like this: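 CellTiter-Glo luminescence (intracellular ATP, 20 min room temperature) after 40 hr compound exposure at 37 °C of 1000 glomerulus-derived human kidney mesenchymal cells/well; AC50 values obtained by fitting qHTS concentration-response data to the Hill equation.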
A short description of experiment [6]: Cellular Toxicity (caspase-3) Mesangial (AID 660).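 Note: combined caspase 3 and 7 activity read by Caspase-Glo luminescence; cells exposed to compound for 16 h before the caspase read.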 In short, it runs like this:
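Luminescent Caspase-Glo 3/7 readout (aminoluciferin substrate cleavage, 20 min RT) after 16 h compound exposure at 37 °C of normal human mesangial cells. Signal increase normalized between DMSO basal and 100 uM tamoxifen; Hill-equation AC50.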

A short description of experiment [7]: Cellular Toxicity (caspase-3) Renal Proximal Tubule (AID 667).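 Note: cells exposed to compound for 16 hours at 37 °C before detection; 0% = DMSO basal and 100% = 10 µM staurosporine.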 A digest of the protocol:
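Primary rat proximal tubule cells, 1000/well, 5 h plating at 37 °C, then compound 16 h at 37 °C. Caspase-Glo 3/7 reagent, 1 h RT, luminescence. Normalized to DMSO (basal) and 10 uM staurosporine (100%); Hill-fit AC50.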

The nature of experiment [8]: MultiTox-Fluor Cytotoxicity Assay - LYMP1-001 - Live Cells (AID 947).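 Note: 0% = DMSO only and full inhibition = tetraoctylammonium bromide control.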
Experiment [9] is described as follows: Cell Viability - LYMP2-005 (AID 967).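 Note: plate controls were DMSO only for no effect and 92 µM tetraoctylammonium bromide control for full effect.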 A digest of the protocol:
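CellTiter-Glo luminescence (cellular ATP) read-out; LYMP2-005 lymphoblastoid cells, 2500/well, 5 h pre-incubation, then 24 h compound exposure at 37 C in complete medium. Tetraoctylammonium bromide positive control; AC50 by standard Hill fit.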

Experiment [10] can be described thus: Cell Viability - LYMP2-010 (AID 981).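 Note: cells exposed to compound for 24 hours at 37 °C; % is set by controls: 0 for no effect and ±100 for the full control effect; nearly all actives have a fitted effect of over 55% in size.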 A digest of the protocol: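 qHTS cytotoxicity, 1536-well: 2500 cells/well, 5 hr settle, 24 hr compound at 37 C, CellTiter-Glo 30 min RT, luminescence read. Decrease in ATP = toxicity; AC50 via standard Hill equation. Positive control tetraoctylammonium bromide.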
The nature of experiment [11]: Cell Viability - LYMP2-016 (AID 984).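 Note: cells exposed to compound for 24 hours at 37 °C; % is set by controls: 0 for no effect and ±100 for the full control effect; nearly all actives have a fitted effect of over 55% in size.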 In short, it runs like this: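 Human lymphoblastoid cells (LYMP2-016), 2500/well in complete medium, preincubated 5 hr at 37 C, then compound-treated 24 hr at 37 C. Intracellular ATP read by CellTiter-Glo luminescence after 30 min at room temperature; AC50 from Hill-equation concentration-response fits.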
Experiment [12] addresses Vitamin D3 receptor (Homo sapiens) (UniProt P11473). Kind of experiment: qHTS assay for small molecule antagonists of vitamin D receptor signaling (AID 588541; calls by dose curve;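 note: receptor activated by calcitriol during compound treatment; % is set by controls: 0 for no effect and ±100 for the full control effect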). In short, it runs like this:
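Antagonist-mode beta-lactamase reporter assay: HEK293T VDR-UAS-bla cells were exposed to titrated compound alongside 1-alpha,25-dihydroxyvitamin D3 at 3 nM final for 16 h. Values were normalized to the 50 nM agonist control and DMSO basal, with IC50 and efficacy from Hill equation fits.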
(qHTS replaces the single test concentration by a dilution series.)

A short description of experiment [13]: qHTS assay for small molecule antagonists of retinoid X receptor alpha signaling (AID 588546).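 Note: cells stimulated with 9-cis-retinoic acid as agonist; % is set by controls: 0 for no effect and ±100 for the full control effect.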 The settings on record: HEK293T RXRa-UAS-bla, beta-lactamase ratio, antagonist mode; measured here: W530 green channel, cytotoxicity proxy. In short, it runs like this:
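Beta-lactamase reporter inhibition, read as CCF4 fluorescence ratio (ex 405, em 460/530 nm) after 2 h at RT. HEK293T UAS-bla cells, 2500/well, were stimulated with 9-cis-RA at 500 or 100 nM final alongside test compound for 18 h at 37 C.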

For experiment [14], the target named is Voltage-gated inwardly rectifying potassium channel KCNH2 (Homo sapiens) (UniProt Q12809). Kind of experiment: qHTS Assay for Small Molecule Inhibitors of the Human hERG Channel Activity (AID 588834).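 Note: lower thallium flux fluorescence means stronger hERG block; nearly all actives have a fitted effect of over 50% in size.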 Note: potency is the fitted concentration of half-maximal effect. In short, it runs like this:
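In hERG-transduced U2OS cells, dye-loaded for 1 hr at room temperature in dark, test compounds incubated 10 min at 37 °C before thallium stimulation. AC50 values derived by Hill modelling of concentration-response.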

Experiment [15] is described as follows: qHTS assay for small molecule disruptors of the mitochondrial membrane potential - 1 hr assay (AID 651754; calls by dose curve; note: % is set by controls: 0 for no effect and ±100 for the full control effect; nearly all actives have a fitted effect of over 35% in size). In short, it runs like this: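 Read-out: dye fluorescence at 490 nm ex/535 nm em (monomers) and 540 nm ex/590 nm em (aggregates) in HepG2 cells. Compound exposure 1 hr at 37C, followed by 30 min dye loading.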
The target of experiment [16] is Nuclear receptor subfamily 1 group I member 2 (Rattus norvegicus) (UniProt Q9R1A7). Kind of experiment: qHTS assay for small molecule activators of the rat pregnane X receptor (rPXR) signaling pathway (AID 651751; call rule not given here; note: 0% is about no effect). As to conditions: rPXR reporter cells, luciferase (One-Glo), 24 h.
Nuclear receptor subfamily 1 group I member 2 (Rattus norvegicus), sequence (Q9R1A7 whole entry, looked up): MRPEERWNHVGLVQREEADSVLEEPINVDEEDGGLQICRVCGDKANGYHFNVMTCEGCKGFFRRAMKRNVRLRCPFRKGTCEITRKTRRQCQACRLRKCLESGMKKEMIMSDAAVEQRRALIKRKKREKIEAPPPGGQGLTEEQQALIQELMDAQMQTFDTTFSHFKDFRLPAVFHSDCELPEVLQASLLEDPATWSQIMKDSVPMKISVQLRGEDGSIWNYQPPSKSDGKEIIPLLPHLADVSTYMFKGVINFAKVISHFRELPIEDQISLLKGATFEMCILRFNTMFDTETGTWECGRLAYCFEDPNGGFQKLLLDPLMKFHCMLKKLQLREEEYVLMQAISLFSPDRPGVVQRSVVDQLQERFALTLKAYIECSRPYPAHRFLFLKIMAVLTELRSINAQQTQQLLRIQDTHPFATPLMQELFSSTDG
Experiment [17] can be described thus: qHTS assay for small molecule activators of the human pregnane X receptor (PXR) signaling pathway (AID 720659; call rule not given here; note: 0% is about no effect).
Experiment [18] deals with Cytochrome P450 3A4 (Homo sapiens) (UniProt P08684). Kind of experiment: qHTS Assay for Inhibitors and Substrates of Cytochrome P450 3A4 (AID 884). Note: % is set by controls: 0 for no effect and ±100 for the full control effect; nearly all actives have a fitted effect of over 50% in size. A digest of the protocol:
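Luminescent readout of luciferin produced by CYP3A4 (20 nM) dealkylation of Luciferin-PPXE, 25 uM (its KM). NADPH-driven reaction ran 60 min at RT after 10 min compound preincubation; data scaled to 57 uM ketoconazole as 100% inhibition.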

Experiment [19] can be described thus: Cell Viability - LYMP2-024 (AID 988).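 Note: plate controls were DMSO only for no effect and 92 µM tetraoctylammonium bromide for full effect; nearly all actives have a fitted effect of over 60% in size.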 A digest of the protocol: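 ATP-based luminescence (CellTiter-Glo, 30 min RT) after 24 h compound exposure at 37 C of 2500 lymphoblastoid cells/well; decrease in ATP taken as cytotoxicity. qHTS concentration-response fitted to standard Hill equation for AC50.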
A short description of experiment [20]: qHTS assay for cell viability of HEK293 cells (AID 743288). Note: % is set by controls: 0 for no effect and ±100 for the full control effect; nearly all actives have a fitted effect of over 50% in size. As to conditions: ATP luminescence (CellTiter-Glo), 18 h, stronger effect = lower value. In short, it runs like this: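 After 18 h compound exposure at 37 C, parental HEK293 cells (2,000/well) are lysed with CellTiter-Glo and luminescence is read following 30 min at room temperature.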

Values joined by “and” are separate entries in the source; they are usually repeats but may differ in a detail not shown here. Equal values may be shown once. Results filed as inconclusive are left out. Active and inactive are the calls of the source. Unless noted, calls come from the whole dose curve; as a rule, active = well fitted curve in the direction sought with a large enough effect; inconclusive = small, poorly fitted or top-dose-only effect, or another doubt; inactive = no such curve, though single readings can be large; an effect the other way counts as inactive or inconclusive.

Voltage-gated inwardly rectifying potassium channel KCNH2 (Homo sapiens), sequence (Q12809 whole entry, looked up): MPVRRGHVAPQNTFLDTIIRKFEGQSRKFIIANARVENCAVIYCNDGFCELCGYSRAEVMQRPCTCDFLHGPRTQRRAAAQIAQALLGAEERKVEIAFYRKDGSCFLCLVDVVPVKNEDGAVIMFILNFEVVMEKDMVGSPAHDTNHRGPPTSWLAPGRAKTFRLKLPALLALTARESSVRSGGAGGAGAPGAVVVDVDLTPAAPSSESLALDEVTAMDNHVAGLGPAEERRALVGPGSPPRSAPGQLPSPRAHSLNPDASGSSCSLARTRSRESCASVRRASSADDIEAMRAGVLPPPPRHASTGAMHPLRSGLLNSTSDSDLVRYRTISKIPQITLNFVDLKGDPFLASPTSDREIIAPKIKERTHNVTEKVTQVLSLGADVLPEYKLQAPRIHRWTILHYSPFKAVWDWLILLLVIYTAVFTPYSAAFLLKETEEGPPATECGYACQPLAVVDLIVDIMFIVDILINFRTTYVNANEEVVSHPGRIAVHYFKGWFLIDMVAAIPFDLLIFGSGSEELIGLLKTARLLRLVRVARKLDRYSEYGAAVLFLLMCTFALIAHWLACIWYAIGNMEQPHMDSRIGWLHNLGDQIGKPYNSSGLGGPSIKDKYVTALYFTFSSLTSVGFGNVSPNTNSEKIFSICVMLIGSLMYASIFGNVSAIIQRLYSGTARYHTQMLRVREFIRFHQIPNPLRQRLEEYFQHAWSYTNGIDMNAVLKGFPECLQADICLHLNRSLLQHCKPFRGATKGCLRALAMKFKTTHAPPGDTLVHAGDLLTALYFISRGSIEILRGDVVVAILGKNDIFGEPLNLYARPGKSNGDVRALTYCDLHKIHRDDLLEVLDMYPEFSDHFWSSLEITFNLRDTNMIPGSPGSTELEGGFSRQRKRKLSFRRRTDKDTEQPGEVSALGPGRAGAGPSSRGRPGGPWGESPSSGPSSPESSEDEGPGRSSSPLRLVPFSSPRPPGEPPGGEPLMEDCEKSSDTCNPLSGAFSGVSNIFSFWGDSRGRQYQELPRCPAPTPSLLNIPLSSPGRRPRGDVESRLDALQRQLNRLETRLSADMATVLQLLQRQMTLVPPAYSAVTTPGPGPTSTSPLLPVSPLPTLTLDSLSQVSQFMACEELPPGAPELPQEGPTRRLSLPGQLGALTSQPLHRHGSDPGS
Vitamin D3 receptor (Homo sapiens), sequence (P11473 whole entry, looked up): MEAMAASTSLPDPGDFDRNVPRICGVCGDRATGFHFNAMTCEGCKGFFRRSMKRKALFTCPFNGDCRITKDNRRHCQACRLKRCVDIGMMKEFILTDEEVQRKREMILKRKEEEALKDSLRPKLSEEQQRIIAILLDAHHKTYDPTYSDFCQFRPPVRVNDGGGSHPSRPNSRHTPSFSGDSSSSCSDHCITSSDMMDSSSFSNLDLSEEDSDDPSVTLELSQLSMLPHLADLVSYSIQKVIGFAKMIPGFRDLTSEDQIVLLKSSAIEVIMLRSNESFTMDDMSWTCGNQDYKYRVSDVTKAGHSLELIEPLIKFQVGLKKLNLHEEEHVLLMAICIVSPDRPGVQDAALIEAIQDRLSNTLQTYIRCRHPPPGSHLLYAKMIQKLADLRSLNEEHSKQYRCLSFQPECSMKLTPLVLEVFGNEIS
Cytochrome P450 3A4 (Homo sapiens), sequence (P08684 whole entry, looked up): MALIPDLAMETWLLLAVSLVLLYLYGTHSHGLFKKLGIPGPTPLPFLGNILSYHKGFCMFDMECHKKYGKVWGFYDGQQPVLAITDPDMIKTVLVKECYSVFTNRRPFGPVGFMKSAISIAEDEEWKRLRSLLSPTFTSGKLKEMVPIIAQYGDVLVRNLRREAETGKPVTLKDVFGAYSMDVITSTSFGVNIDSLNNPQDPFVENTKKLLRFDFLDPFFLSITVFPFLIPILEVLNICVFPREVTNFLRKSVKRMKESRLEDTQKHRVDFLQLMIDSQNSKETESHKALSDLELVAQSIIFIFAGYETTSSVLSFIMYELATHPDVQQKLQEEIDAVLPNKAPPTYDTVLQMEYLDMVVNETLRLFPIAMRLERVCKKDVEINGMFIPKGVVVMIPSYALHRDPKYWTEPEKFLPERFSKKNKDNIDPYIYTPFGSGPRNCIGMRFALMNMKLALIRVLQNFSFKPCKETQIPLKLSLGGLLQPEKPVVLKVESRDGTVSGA

With `Nc1cc(Cl)cc(C(=O)O)c1Cl`, the Potency entry in [1], in experiment [2], in [3], in [5], in [9] and in [10] was “inactive” each time. Besides, the Potency result in experiment [11], in experiment [14] and in experiment [15] was “inactive” each time. Moreover, the call in experiment [4], in [6], in experiment [7], in experiment [8], in experiment [12] and in [17] was inactive. Moreover, the max response in [13] is 0.823% and -3.03%; in [16] it was 3.15% (inactive) and -3.28% (inactive).

As for `O=[N+]([O-])c1ccccc1O`, the Potency result in experiment [1], in experiment [2], in experiment [3], in [5], in experiment [18] and in experiment [9] was “inactive” each time. Also, the Potency result in experiment [10], in [11], in experiment [19], in experiment [14] and in [15] was “inactive” throughout. Further, the call in [4], in [6], in experiment [7], in experiment [8] and in experiment [17] was inactive. For the same molecule, the results for the max response in experiment [13], in experiment [20] and in experiment [16] were -5.99%, 0.38% (inactive) and 0.314% (inactive), respectively.

`ClCCCCl`: the Potency result in experiment [1], in experiment [2], in experiment [3], in experiment [5], in experiment [18] and in [9] was “inactive” throughout. Further, the Potency result in experiment [10], in [11], in [19], in experiment [14] and in experiment [15] was “inactive” each time. Besides, the molecule was classed as inactive in experiment [4], in experiment [6], in [8], in experiment [12] and in experiment [17]. In addition, the values for the max response in [13], in experiment [20] and in experiment [16] were -7.74%, 2.44% (inactive) and -3.7% (inactive), respectively.

On to `Cc1ccc(N)cc1Cl`, for which the Potency entry in experiment [1], in [2], in experiment [3], in experiment [5], in experiment [9] and in experiment [10] was “inactive” each time. In addition, the Potency result in [11], in [19], in experiment [14] and in experiment [15] was “inactive” each time. The outcome in [4], in experiment [7], in experiment [8], in [12] and in experiment [17] was inactive. The max response in experiment [13] is -6.83%; in [20], -1.75% (inactive).

For `C1CC2OC2CC1C1CO1` (centres undefined), the Potency entry in experiment [1], in [2], in experiment [3], in [5], in experiment [18] and in [9] was “inactive” each time. Besides, the Potency result in experiment [10], in [11], in [14] and in experiment [15] was “inactive” throughout. The molecule was classed as inactive in experiment [4], in [6], in experiment [7], in [8], in experiment [12] and in [17]. Further, the max response in experiment [13] is -7.13% and -27.8%; in experiment [16], -1.19% (inactive) and -4.43% (inactive).

As to `CC(C)C#N`, the Potency entry in experiment [1], in experiment [2], in experiment [3], in [5], in [18] and in experiment [9] was “inactive” throughout. Also, the Potency entry in experiment [10], in experiment [11], in experiment [19], in experiment [14] and in experiment [15] was “inactive” throughout. Moreover, the result in [4], in [6] and in experiment [17] was inactive. Moreover, the values for the max response in [13], in experiment [20] and in experiment [16] were -7.48%, 0.536% (inactive) and 3.94% (inactive), respectively.

On to `Brc1cccc(-c2ccccc2)c1`, for which the Potency result in experiment [1], in [2], in experiment [3], in experiment [5], in [18] and in [9] was “inactive” each time. Also, the Potency result in [10], in experiment [11] and in experiment [15] was “inactive” in each case. The call in experiment [4], in experiment [6], in [7], in [8], in experiment [12] and in experiment [17] was inactive. Also, the Potency in [14] was 35.5 µM (active). The max response is 8.7% (inactive) in [20] and 2.39% (inactive) in experiment [16].

With `Cc1cccc(C)c1N`, the Potency result in experiment [1], in [2], in experiment [3], in experiment [5], in experiment [18] and in experiment [9] was “inactive” throughout. The Potency result in experiment [10], in experiment [11], in experiment [19], in experiment [14] and in experiment [15] was “inactive” in each case. The outcome in experiment [4], in [6], in experiment [7], in experiment [8] and in experiment [17] was inactive. Further, the max response in experiment [13] was -4.18%; in experiment [20], -2.34% (inactive); in [16], 0.51% (inactive).
